Consider 97 compounds from PubChem BioAssay AID449762 (Southern Research Specialized Biocontainment Screening …, 2010).

Out of some 330,000 compounds screened, about 1,900 (0.58%) were called active. Inconclusive results (about 4%) are left out. No stated cut-off is given here; in the data, inconclusive means inhibition above about 70% without an active follow-up result; inactive means below that. Only a sample is shown. Potency and affinity values are given separately.

The test is described as follows: M. tuberculosis growth inhibition, HTS (AID 449762).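 Further: bacterial growth assessed after seven days of incubation.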 Conditions: M. tuberculosis H37Rv growth inhibition, 7H9 media; at 25 µM; stronger effect = higher value.
As to `COc1ccccc1C1CCN(Cc2ccc(Cl)c(Cl)c2)CC1`, the inhibition is 6.04% (inactive).

On to `COc1ccccc1C1CCN(Cc2ccccc2)CC1`, for which the inhibition is -7.77% (inactive).

As to `CCCn1c(=S)[nH]c2cc(C(=O)NCC3CCCO3)ccc2c1=O` (configuration not stated), the inhibition was -7.34% (inactive). For the compound `COc1ccc(C=Nc2cccc3c(=O)[nH][nH]c(=O)c23)c2ccccc12`, the inhibition was -1.04% (inactive). Next, `CC(C)NC(=S)N/N=C/c1ccc(C(C)(C)C)cc1`: 3.03% (inactive); `Cc1ccc(/C=N/NC(=O)C(=O)N/N=C/c2ccc(C)o2)o1`: -4.38% (inactive); `COC(=O)N/N=C/c1cc(Br)ccc1O`: -4.56% (inactive). On to `Cc1ccc(C)c(/C=N/NC(=S)NC(C)C)c1`, for which the inhibition was -0.52% (inactive). `COC(=O)c1nonc1NCn1nnc2ccccc21`: the inhibition is -13.7% (inactive). In the case of `Cc1ccccc1-n1c(-c2ccoc2)nc2ccccc2c1=O`, the inhibition was 13.6% (inactive). Next, `O=C(CCN1CCN(c2ccccc2F)CC1)Nc1ccc(F)cc1`: -1.83% (inactive); `S=c1[nH]nc(C2CCCCC2)n1/N=C/C=C/c1ccccc1`: 0.75% (inactive). Take `Cc1cc(C(=O)OCC(=O)N2CCc3ccccc32)c(C)o1`: the inhibition was 0.97% (inactive). Take `Cc1ccc(OCCC(=O)OCC(=O)NC(=O)NC2CCCC2)cc1`: the inhibition was 6.88% (inactive).

Consider `CC(C)(C)c1ccc(OCCC(=O)OCC(=O)NC2CC2)cc1`, for which the inhibition is -4.78% (inactive). Regarding `Cc1cc(=O)oc2c(C)c(OC(C)C(=O)NCC(O)c3ccccc3)ccc12` (configuration not stated), the inhibition was 0.93% (inactive).

Consider `C[C@H](CO)N1C[C@H](C)[C@@H](CN(C)S(=O)(=O)c2ccc(F)cc2)Oc2c(NC(=O)NC3CCCCC3)cccc2C1=O`, for which the inhibition is 6.78% (inactive). With `CCOC(=O)C1CCCN(C2CCN(Cc3nc(-c4ccccc4)no3)CC2)C1` (configuration not stated), the inhibition was -1.09% (inactive).

As for `Cc1c(Nc2cc(=O)oc3ccccc23)c(=O)n(-c2ccccc2)n1C`, the inhibition was -1.53% (inactive). On to `CCCc1ccc(S(=O)(=O)NCCc2ccncc2)cc1`, for which the inhibition is 2.76% (inactive).

As for `CCCCc1ccc(S(=O)(=O)NCCc2ccncc2)cc1`, the inhibition was 21.7% (inactive). `CCC(C(=O)Nc1cccc(S(=O)(=O)N(C)c2ccccc2)c1)c1ccccc1` (configuration not stated): the inhibition was -1.21% (inactive). Under `COc1cccc(Nc2c([N+](=O)[O-])cncc2[N+](=O)[O-])c1` stands 65.1% (inactive). In the case of `O=C(O)c1cccc(Nc2ccc([N+](=O)[O-])c3nonc23)c1`, the inhibition was 2.67% (inactive). Next, `O=C(COC(=O)CSc1ccc(F)cc1)NCc1ccco1`: -1.1% (inactive). For `O=C(O)c1cccc(S(=O)(=O)Nc2cccc3ccccc23)c1`, the inhibition was 20.9% (inactive). As for `CCN(CC)CCOc1ccc2c(c1)C(=NO)c1cc(OCCN(CC)CC)ccc1-2`, the inhibition was 9.59% (inactive).

Regarding `NC(N)=NN=C1c2ccccc2-c2ccccc21`, the inhibition is 6.09% (inactive).

In the case of `O=C(Cc1cccc(NC(=O)C2CCN(C(=O)C3CCCC3)CC2)c1)Nc1cccc(C(=O)N2CCCC2)c1`, the inhibition is -2.63% (inactive).

Take `CC(=O)Nc1ccc(NS(=O)(=O)c2ccc(-c3cnc(C4CC4)o3)cc2)cc1`: the inhibition is -1.71% (inactive). For the compound `COc1ccc(Cl)cc1S(=O)(=O)N(C)CC(=O)N1CCCC1`, the inhibition was 7.61% (inactive).

Consider `Cc1ccc(C)c(NC(=O)COc2coc(CN3CCc4ccccc43)cc2=O)c1`, for which the inhibition is 47.8% (inactive).

For the compound `CCOC(=O)c1ccc(NC(=O)COc2coc(CN3CCc4ccccc43)cc2=O)cc1`, the inhibition is 34.3% (inactive).

For the compound `COc1ccc(OC)c(NC(=O)Cn2cc(C#N)c3ccccc32)c1`, the inhibition was -1.64% (inactive).

Consider `Cc1ccc(S(=O)(=O)NC(=O)COc2ccccc2C)c(C)c1`, for which the inhibition was 0.6% (inactive). `O=C(CCC1CCCCC1)NC1=NCCS1`: the inhibition was -6.25% (inactive). In the case of `c1ccc(N/N=C2\CCCc3ccccc32)nc1`, the inhibition is 9.09% (inactive). Next, `Cc1cc(NC2CCCCC2)nc2ccccc12`: 10% (inactive); `O=C(NNC(=O)C1CCN(C(=O)Nc2ccccc2)CC1)c1ccc([N+](=O)[O-])cc1`: -0.74% (inactive); `COc1cc(NC(=O)NNC(=O)c2cc3occc3n2C)cc(OC)c1OC`: -1.55% (inactive). Turning to `O=C(Nc1ccc(OC(F)F)cc1)c1ncc(Cl)c(Cl)c1Cl`, the inhibition is 3.27% (inactive).

Turning to `Cc1ccc(CS(=O)(=O)c2ncc(Cl)c(C(=O)Nc3ccc(OC(F)F)cc3)n2)cc1`, the inhibition was 1.02% (inactive). Turning to `CCCCN(C(=O)c1c(CC)noc1C)c1c(N)n(CCCC)c(=O)[nH]c1=O`, the inhibition is -5.14% (inactive). `COc1cccc(CNC(=O)c2nnn(CC(=O)Nc3ccc4c(c3)OCO4)c2N)c1`: the inhibition is -1.11% (inactive). Next, `CCOC(=O)c1ccc(Oc2nc(N(C)C)nc(N(C)C)n2)cc1`: 17% (inactive); `CCOC(=O)c1ccc(Oc2nc(OC)nc(N(C)C)n2)cc1`: 4.44% (inactive); `CCc1nnc(N/N=C/c2cc(Br)c(O)cc2O)n1N`: 0.32% (inactive).

For `CCc1nnc(N/N=C/c2ccccc2F)n1N`, the inhibition was 31.3% (inactive). As to `COC(=O)c1ccc(-c2noc(CN(Cc3ccncc3)CC3CCCO3)n2)cc1` (configuration not stated), the inhibition was 41.2% (inactive). Regarding `CCN(CCn1cccn1)Cc1nc(-c2ccc(C(=O)OC)cc2)no1`, the inhibition was 24% (inactive).

Regarding `O=C(CSc1nnnn1C1CCCC1)N1CCOCC1`, the inhibition was -0.48% (inactive). As for `COc1ccc(NC(=O)CCN2CCN(S(=O)(=O)c3cc(Cl)ccc3Cl)CC2)cc1`, the inhibition is -9.19% (inactive). As for `Fc1ccccc1Oc1nc(-c2ccncc2)nc2ccccc12`, the inhibition is 4.31% (inactive). On to `O=C(N/N=C/c1c(O)n(Cc2ccccc2)c(=O)[nH]c1=O)c1ccccc1O`, for which the inhibition is 14.7% (inactive). Under `O=C(Nc1nc2ccccc2[nH]1)C1CC1` stands -4.47% (inactive); under `CC(=O)Nc1nc2ccccc2[nH]1`, -2.83% (inactive); under `O=C1CC(=O)N(c2ccccc2)c2ccccc21`, 8.88% (inactive). Under `O=C1CCCCC(=O)N(c2ccccc2)c2ccccc21` stands 4.12% (inactive). Next, `COC(=O)c1ccsc1NC(=O)CCS(=O)(=O)c1ccc(Cl)cc1`: -2.4% (inactive); `CCCCNC(=O)CSc1nc2c(sc(=S)n2-c2cc(Cl)ccc2OC)c(=O)[nH]1`: 2.82% (inactive); `CCOc1ccc(OCCC(=O)OCC(=O)Nc2ccc(N3CCOCC3)cc2)cc1`: 8.74% (inactive). As for `C=CCNCc1ccccc1[N+](=O)[O-]`, the inhibition is 15% (inactive). `Cc1c(C#N)c2ncnc(-c3ccccc3)c2n1-c1ccccc1`: the inhibition is -23.1% (inactive).

`COc1cccc2c1-c1c(O)cccc1C2=O`: the inhibition was 6.4% (inactive).

In the case of `COC(=O)c1cc(C#N)c(=O)[nH]c1C`, the inhibition was 4.68% (inactive). Turning to `O=C(CSc1c(Cl)cccc1Cl)N1CCC(c2nc3ccccc3s2)CC1`, the inhibition is 6.33% (inactive). In the case of `O=C(CSc1ccc(F)cc1)N1CCC(c2nc3ccccc3s2)CC1`, the inhibition was 3.87% (inactive). Turning to `CN1CCC(OC(=O)COc2ccccc2)CC1`, the inhibition was -3.85% (inactive). Consider `Cc1ccc2c(c1)N(C(=O)CCC(=O)N1CCOCC1)CCO2`, for which the inhibition is -0.82% (inactive).

Regarding `O=S(=O)(c1cccs1)n1cccn1`, the inhibition is 0.03% (inactive). On to `O=S(=O)(Nc1ccccn1)c1cccs1`, for which the inhibition is -1.52% (inactive). Regarding `COc1ccccc1N(C)S(=O)(=O)c1ccc(C(=O)Nc2ccncc2)cc1`, the inhibition is 6.47% (inactive). Under `Cc1nc2ccc(NC(=O)c3ccc(S(=O)(=O)N(C)C)cc3)cc2s1` stands 3.86% (inactive); under `COc1ccc(N2CCN(S(=O)(=O)CCNC(=O)/C=C/c3ccccc3)CC2)cc1`, 7.56% (inactive). In the case of `O=C(COC(=O)C1CC2CCCC(C1)C2=O)NC(=O)c1ccccc1` (configuration not stated), the inhibition is -2.77% (inactive). For the compound `O=C(COC(=O)C1CC2CCCC(C1)C2=O)NNC(=O)c1ccccc1Br` (configuration not stated), the inhibition was -3.73% (inactive). Regarding `Cc1nn(CC(O)c2ccccc2)c(C)c1Br` (configuration not stated), the inhibition was -6.52% (inactive). Take `O=C(Nc1nc2ccccc2n1Cc1ccc(Cl)cc1)c1ccco1`: the inhibition is 50.9% (inactive). As to `CCn1c(NC(C)=O)nc2ccccc21`, the inhibition was 31.6% (inactive). Consider `CCCn1c(NC(=O)c2ccccc2)nc2ccccc21`, for which the inhibition was -7.04% (inactive). With `CCC(=O)Nc1nc2ccccc2n1CCN(C)C`, the inhibition was -8.02% (inactive). Take `O=C(CSCc1ccc(Cl)cc1)Nc1ccc(S(=O)(=O)N2CCCCCC2)cc1`: the inhibition was 1.03% (inactive). As to `CC1CCCC(NC(=O)CSc2nncs2)C1C` (configuration not stated), the inhibition is -10.3% (inactive). In the case of `CCC(=O)c1ccc(OCC(=O)Nc2nc(-c3cccnc3)cs2)cc1`, the inhibition is 24.3% (inactive). `COC1=CC2[C@@H]3Cc4ccc(OC)c(O)c4[C@]2(CCN3C)CC1=O` (some centres not stated): the inhibition was 6.39% (inactive). In the case of `CC(C)=CCC/C(C)=C/CNC(=O)CC1C[C@H](C(=O)N2CCCCC2)[C@@]2(C)c3[nH]c4ccccc4c3CCN2C1=O` (some centres not stated), the inhibition was -1.03% (inactive). As to `Cc1cccc(NC(=O)C2Cc3ccccc3O/C2=N\O)c1` (configuration not stated), the inhibition was 0.7% (inactive). Under `CC(C)C(=O)N[C@H]1CCC2C3CC=C4C[C@@H](O)CC[C@]4(C)C3CC[C@@]21C` (some centres not stated) stands 4.73% (inactive); under `CN(C)CCN[C@H]1CCC2C3CC=C4C[C@@H](O)CC[C@]4(C)C3CC[C@@]21C` (some centres not stated), 1.3% (inactive); under `CCCCn1c(N)c(N(CC(C)C)C(=O)CCCc2nc3ccccc3c(=O)[nH]2)c(=O)[nH]c1=O`, 0.43% (inactive). Next, `Cc1cc(NC(=O)CCC(=O)N(CC(=O)NC2CCCC2)c2ccc3c(c2)OCCO3)no1`: -6.7% (inactive); `COc1ccc(-n2nc3c(c2NC(=O)CCCl)CSC3)cc1`: 5.23% (inactive). For `CCC(=O)Nc1c2c(nn1-c1ccc(OC)cc1)CSC2`, the inhibition is 1.36% (inactive). Turning to `CC(=O)n1cc(CO)c2ccccc21`, the inhibition was -8.42% (inactive). With `CC(=O)N(c1ccc(Cl)cc1)c1cn(C(C)=O)c2ccccc12`, the inhibition was 8.81% (inactive). `COc1ccccc1N1CCN(C(=O)CCCn2nc(C)c([N+](=O)[O-])c2C)CC1`: the inhibition is 2.97% (inactive).

For the compound `CCOc1ccc(C(=O)Nn2cnnc2)cc1`, the inhibition is 7.03% (inactive).
